# CFTR F508del cor: CFTR F508del correction in bronchial cells. CFBE cells, YFP halide quenching; stimulated with forskolin plus potentiator P3; % fluorescence drop versus neutral controls. activity (quench increase), % at 7.58 µM. 0.36% of 350,000 active. AID 720511;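 active = mean added fluorescence quench of at least 8% versus neutral control, with both replicates also reaching 8%; inconclusive = only one of the mean or replicate conditions met; inactive = mean below 8% and not both replicates reaching 8%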;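 note: cells transiently co-express mutant CFTR-F508del with the halide-sensitive YFP; corrector assay measuring rescue of mutant channel to the surface after 24 h compound exposure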
# PvdQ acylase: blocks Pseudomonas aeruginosa PvdQ acylase activity; purified PvdQ acylase, fluorescence plate reader; inhibition, % at 10 µM; 0.063% of 340,000 active; in the data active = inhibition above about 30%, passing the limit was not always enough; inconclusive = no clear call, values can overlap the other calls;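 note: 0% = vehicle neutral wells and 100% = reference inhibitor wells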
# RAD52 anneal inh: inhibitors of human RAD52 DNA annealing | P43351 | recombinant RAD52 DNA annealing, FRET fluorescence | inhibition, % at 18.7 µM | 0.46% of 360,000 active;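 active = every replicate showing at least 50% inhibition; inconclusive = mean inhibition at least 50% but not in every replicate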
# dFosB act-1: mouse delta FosB homodimer activation; P13346; purified delta FosB, TAMRA-CDK5 oligo fluorescence polarization; percent of positive-control signal above neutral wells; AID 493131; activation, % at 25 µM; 0.99% of 340,000 active;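 active = mean activation above about 17%, with every replicate also reaching it, limit read from the data, passing the limit was not always enough; inconclusive = only one of the two conditions met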
# Glyco luc inh: blocks N-linked glycosylation in D54 reporter cells. D54 ERlucT glycosylation luciferase reporter, 24 h; percent of 100 nM tunicamycin response. reporter increase, % at 12.5 µM. 0.23% of 360,000 active. AID 588692;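 active = mean luciferase reporter signal, scaled so untreated is 0 and the glycosylation-blocking control 100, at or above a set limit in every replicate; inconclusive = mean reaches the limit but not every replicate does; inactive = mean below the limit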;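 note: luciferase carries N-glycosylation sites so blocking glycosylation raises the light; 0% = median of neutral control wells and 100% = median of 100 nM tunicamycin wells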
# RAD54 branch: RAD54 (human) branch migration inhibition; Q92698; RAD54 Holliday junction branch migration, FAM/BHQ fluorescence; inhibition, % at 10.4 µM; 0.14% of 360,000 active; AID 602329;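 active = mean normalized replicate activity at least 40 and at least half of replicates scoring 40 or more; inconclusive = only one of the two criteria met; inactive = mean below 40 and under half of replicates reaching 40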;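 note: 0% = median of neutral control wells and 100% = median of positive control wells; inhibitors cause a drop in the FAM fluorescence signal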
# Target sequence (Q92698 whole entry, looked up): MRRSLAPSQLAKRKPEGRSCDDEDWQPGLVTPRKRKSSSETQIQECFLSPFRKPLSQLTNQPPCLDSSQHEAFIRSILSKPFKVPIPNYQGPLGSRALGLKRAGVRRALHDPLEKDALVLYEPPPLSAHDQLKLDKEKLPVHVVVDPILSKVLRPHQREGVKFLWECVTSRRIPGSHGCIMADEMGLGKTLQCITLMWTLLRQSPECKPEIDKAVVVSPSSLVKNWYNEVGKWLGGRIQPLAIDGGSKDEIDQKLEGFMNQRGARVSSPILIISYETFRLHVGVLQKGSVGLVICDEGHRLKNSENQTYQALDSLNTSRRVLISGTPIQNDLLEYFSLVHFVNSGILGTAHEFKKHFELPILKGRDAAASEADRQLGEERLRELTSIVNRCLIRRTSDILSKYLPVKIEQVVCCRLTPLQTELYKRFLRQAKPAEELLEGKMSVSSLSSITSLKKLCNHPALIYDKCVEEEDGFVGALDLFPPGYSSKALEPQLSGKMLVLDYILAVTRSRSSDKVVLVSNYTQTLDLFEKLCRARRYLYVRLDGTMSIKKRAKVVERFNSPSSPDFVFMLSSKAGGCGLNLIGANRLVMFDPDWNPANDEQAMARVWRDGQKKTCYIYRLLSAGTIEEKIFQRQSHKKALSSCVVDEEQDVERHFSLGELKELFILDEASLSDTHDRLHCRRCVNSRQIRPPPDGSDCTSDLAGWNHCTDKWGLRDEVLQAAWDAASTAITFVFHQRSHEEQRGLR
# dFosB act-2: activators of mouse delta FosB homodimer DNA binding; 2,400 tested, under 10 active; activation, % at 24.9 µM; AID 588690; shares compounds with dFosB act-1; purified delta FosB, TAMRA-CDK5 oligo fluorescence polarization; normalised: neutral wells 0, positive control 100;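 active = highest replicate activation at or above 34% and every replicate reaching that threshold; inconclusive = meets only one of the two criteria; inactive = meets neither criterion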;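 note: higher polarization means more probe DNA bound by delta FosB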
# Starred values were filed as active, the others as inactive; ? = inconclusive; . = no result shown. Most compounds without a hit are left out; they make up all but 1.5% or so of the library.
SMILES,CFTR F508del cor,PvdQ acylase,RAD52 anneal inh,dFosB act-1,Glyco luc inh,RAD54 branch,dFosB act-2
Cc1ccc(OCCCCN(C)Cc2ccccc2)c(Br)c1,0,4,15,25*,-2,11,0
CN(C)C(=O)c1ccc(-c2ccc3c(c2)[C@H]2[C@H](CCN2C(=O)C2CCOCC2)[C@@H](CO)N3C)cc1,0,.,-1,.,.,12,.
Cc1cc(C)c2nc(/N=C(\N)NC(=O)Nc3ccccc3)nc(C)c2c1,.,4,.,52*,6,24,1
Cc1cccc(C)c1NC(=O)Cn1nc(-c2ccccc2)nc1-c1ccccc1,.,6,.,45*,0,-8,1
CC(C)OC(=O)N(C)C[C@@H]1OCc2ccccc2-c2ccccc2C(=O)N([C@@H](C)CO)C[C@@H]1C,-3,.,10,.,.,4,.
C[C@H](CO)N1C[C@H](C)[C@H](CN(C)Cc2ccccc2)Oc2ccc(NC(=O)CCN3CCOCC3)cc2CC1=O,-2,.,-5,.,.,-1,.
Cc1cc(NC(=O)CSc2nc3c(c(=O)n2-c2ccc(Br)cc2)SCC3)no1,.,-8,.,42*,2,-1,6
CCCC(=O)Nc1ccc2c(c1)C(=O)N(C)[C@H]1CC[C@H](CC(=O)Nc3ccccc3)O[C@H]1CO2,-1,.,4,.,.,-3,.
CCCCn1c(CN2C(=O)c3ccccc3C2=O)nc2ccccc2c1=O,.,-15,.,30*,2,-13,0
C[C@@H]1CCCCO[C@@H](CN(C)CC2CC2)[C@H](C)CN([C@@H](C)CO)C(=O)c2cc(NC(=O)c3ccccc3)ccc2O1,-1,.,.,.,.,.,.
Cc1cc2cc(C)c(NCCNC(=O)c3ccccc3)nc2cc1C,6,-13,10,-18,-1,4,.
C/C(=N\NC(=O)c1nnn(-c2nonc2N)c1CSc1ccccc1)c1ccco1,5,-3,-23,38*,-2,-7,4
CN(c1ccc(OCC(=O)OCC(=O)c2c(N)n(C)c(=O)n(C)c2=O)cc1)S(=O)(=O)c1ccc2ccccc2c1,-3,10,-18,33*,3,.,-1
Cc1ccc(SCc2c(C(=O)N/N=C/c3ccco3)nnn2-c2nonc2N)cc1,1,.,-4,.,2,9,.
COCC(=O)N1CC2(C1)[C@H](c1ccc(-c3ccc(F)cc3)cc1)[C@@H](CO)N2C(C)=O,-2,.,-18,.,.,.,.
COc1ccc(NC(=O)Cn2cc(C#N)c3ccccc32)cc1,-2,-13,-19,42*,1,.,2
CC(=O)c1cccc(Nc2cc(C)nc3ccc(C)cc23)c1,4,-10,13,-6,12,.,.
O=C(Nc1ccc(-c2nc3ccccc3[nH]2)cc1)c1c(F)c(F)c(F)c(F)c1F,2,1,-12,29*,2,-5,0
COc1ccc(CNC(=O)Cc2csc(Nc3nc(=S)[nH]c4ccccc34)n2)cc1,.,4,.,35*,2,-8,7
COc1ccc(NC(=O)N(C)C[C@@H]2Oc3ccc(NC(=O)Cn4cnnn4)cc3C(=O)N([C@@H](C)CO)C[C@@H]2C)cc1,0,.,-21,.,.,0,.
COc1ccc(C(=O)Nc2nnc(S(=O)(=O)Cc3ccc(F)cc3)s2)cc1,-2,11,4,4,1,7,.
COc1ccc(/C=C/C(=O)OCC(=O)Nc2ccc3c(c2)OCO3)cc1,1,-6,-8,28*,2,12,-9
O=C(Nc1ccc(-c2nc3ccccc3[nH]2)cc1)c1ccc2c(c1)OCO2,-1,18,9,58*,1,8,-1
CCOc1ccc(CCN2C(=S)N([C@@H](CC(C)C)CN3CCCC3CN3C(=S)NC[C@@H]3Cc3ccc(O)cc3)C[C@@H]2Cc2ccccc2)cc1 (stereo partly specified),1,-20,-32,65*,-9,-6,4
Cc1ccc2nc(N(CCN(C)C)C(=O)c3ccc4ccccc4c3)sc2c1,.,-6,.,26*,-4,3,6
O=C(Nc1ccc(Cl)cc1Cl)NC1CCCC1,.,14,-7,-3,-1,.,.

# Source: PubChem (Broad Institute)
